Data published in the supplement of paper PMC12339681.
Structures can show the parent of a compound that is named as a salt.

Tested on: PBMC-derived induced microglia-like cells (piMGLC)
Assay: synaptosome phagocytic index relative to DMSO control (fraction of DMSO); higher = more phagocytosis
Details: concentration: 10 uM (2 uM for compounds listed in Table S2); pretreatment time: 24 h; assay time: 3 h
Protocol: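 PBMC-derived induced microglia-like cells (piMGLCs) in 96-well plates were pretreated for 24 h with CNS-penetrant library compounds (MedChemExpress HY-L028), mostly at 10 uM; Table S2 lists 9 compounds at 2 uM. pHrodo-Red-labelled human iPSC-neuron synaptosomes (3 ug/well) were then added for 3 h, and cells were fixed and imaged by confocal microscopy. Phagocytic index (synaptosome area / cell count, CellProfiler) is a mean over 3 replicate wells on different plates, normalized to the DMSO control. Compounds leaving <10% of DMSO cell count were marked toxic and given no value.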

Row | SMILES | synaptosome phagocytic index
1 | O=C1Cc2cc(CCN3CCN(c4nsc5ccccc45)CC3)c(Cl)cc2N1 [Ziprasidone_(hydrochloride_monohydrate)] | 0.51
2 | NC1=N[C@@]2(c3cc(NC(=O)c4ccc(F)cn4)ccc3F)COC[C@H]2CS1 | 1.35
3 | O=C(c1ccc(Cl)cc1)N(Cc1ccccc1)C1CCCCC1 | 0.616
4 | CC[C@H](COc1cccnc1C1CCN(C(=O)[C@@H](Cc2ccc(Cl)cc2Cl)NC(=O)N2CCCC2)CC1)N1CCCC1 | 0.292
5 | CC(=O)[C@H]1CC[C@H]2[C@@H]3CC=C4C[C@@H](OS(=O)(=O)O)CC[C@]4(C)[C@H]3CC[C@]12C [Pregnenolone_monosulfate] | 0.895
6 | O=C(O)CCCc1ccccc1 [Sodium_4-phenylbutyrate] | 0.996
7 | NC12CC3CC(CC(C3)C1)C2 [Amantadine_(hydrochloride)] | 1.02
8 | CCN1CCN(C(=O)N[C@@H](C(=O)N[C@@H]2C(=O)N3[C@@H]2SC(C)(C)[C@@H]3C(=O)O)c2ccccc2)C(=O)C1=O [Piperacillin_(sodium)] | 1.13
9 | CN(C)C(=O)c1cc2cnc(Nc3ccc(N4CCNCC4)cn3)nc2n1C1CCCC1 [Ribociclib_hydrochloride] | 0.332
10 | CCN(C(=O)c1c(O)c2c(Cl)cccc2n(C)c1=O)c1ccccc1 [Laquinimod] | 0.888
11 | Cn1c(OCC2CCC(C(F)(F)F)CC2)nn2c(C3CCOCC3)ncc2c1=O (stereo not given) | 0.831
12 | Cn1cc(-c2ccncc2)c(-c2ccc(OCc3ccc4ccccc4n3)cc2)n1 [Mardepodect] | 0.723
13 | O=C1N=C(O)NC1(c1ccccc1)c1ccccc1 [Phenytoin_(sodium)] | 0.725
14 | CC1COc2c(N3CCN(C)CC3)c(F)cc3c(=O)c(C(=O)O)cn1c23 (stereo not given) [Ofloxacin] | 1.05
15 | Cc1cc(NC(=O)Cc2ccc(F)c(Cl)c2)n(C2CCCCC2)n1 | 0.77
16 | Cc1ccc(-c2ncn(-c3ccc(Nc4nccc(-c5cccc(N6CCOCC6)c5)n4)cc3)n2)cn1 | 0.167
17 | N[C@@H]1CONC1=O [D-Cycloserine] | 0.834
18 | CN(C)C(=O)c1cc2cnc(Nc3ccc(N4CCNCC4)cn3)nc2n1C1CCCC1 [Ribociclib] | 0.78
19 | CNCCC=C1c2ccccc2CCc2ccccc21 [Nortriptyline_(hydrochloride)] | 0.487
20 | COc1nccc(-c2c(-c3ccc(F)cc3)ncn2C2CCC(O)CC2)n1 (stereo not given) | 0.995

Row | SMILES | synaptosome phagocytic index
21 | COc1ccc2c(c1)c(CC(=O)O)c(C)n2C(=O)c1ccc(Cl)cc1 [Indomethacin] | 1.22
22 | CN[C@@H]1[C@H](O[C@H]2[C@H](O[C@H]3[C@H](O)[C@@H](O)[C@H](N=C(N)N)[C@@H](O)[C@@H]3N=C(N)N)O[C@@H](C)[C@]2(O)C=O)O[C@@H](CO)[C@H](O)[C@H]1O [Streptomycin_(sulfate)] | 0.697
23 | NC(=O)c1cccc(-c2cccc(OC(=O)NC3CCCCC3)c2)c1 | 0.86
24 | CC(=O)Oc1ccccc1C(=O)O [Aspirin] | 0.579
25 | O=C1c2cccc3c2[C@H](CCC3)CN1[C@@H]1CN2CCC1CC2 [Palonosetron_(Hydrochloride)] | 0.526
26 | N#Cc1cccc(-c2c[nH]c3ncnc(N4CCOCC4)c23)c1 | 0.623
27 | C[C@@H](NC(=O)c1ccc(F)cc1)c1ccc2c(c1)CCN2C(=O)C1CCOCC1 | 0.908
28 | Nc1cccc2c1C(=O)N(C1CCC(=O)NC1=O)C2=O (stereo not given) [Pomalidomide] | 0.545
29 | Cc1ccc(Nc2nccc(N(C)c3ccc4c(C)n(C)nc4c3)n2)cc1S(N)(=O)=O [Pazopanib_(Hydrochloride)] | 0.523
30 | COc1ccc(C[C@@H]2c3cc(OC)c(OC)cc3CC[N@+]2(C)CCC(=O)OCCCCCOC(=O)CC[N@@+]2(C)CCc3cc(OC)c(OC)cc3[C@H]2Cc2ccc(OC)c(OC)c2)cc1OC [Cisatracurium_(besylate)] | 0.726
31 | COCc1ccc(-c2ccc(N(C[C@@H](N)[C@@H](C)OC)C(=O)[C@@H]3C[C@H]3c3ccccn3)cc2)cc1 | 0.794
32 | O=NN(CCCl)C(=O)NC1CCCCC1 [Lomustine] | 0.897
33 | CC(C)[C@H](NC(=O)c1ccc2ccccc2n1)C(=O)N[C@@H](CC(=O)O)C(=O)COc1c(F)cccc1F | 1.14
34 | OCCOCCN1CCN(C(c2ccccc2)c2ccc(Cl)cc2)CC1 (stereo not given) [Hydroxyzine_(dihydrochloride)] | 0.957
35 | O=C1NC(c2ccccc2)(c2ccccc2)C(=O)N1COP(=O)(O)O [Fosphenytoin_(disodium)] | 0.487
36 | NCCCS(=O)(=O)O [Tramiprosate] | 1.14
37 | O=c1ncn2nc(Sc3ccc(F)cc3F)ccc2c1-c1c(Cl)cccc1Cl [Neflamapimod] | 0.984
38 | O=C1NC(=O)C(c2ccccc2)(c2ccccc2)N1 [Phenytoin] | 1.12
39 | CCc1cc2c(cc1N1CCC(N3CCOCC3)CC1)C(C)(C)c1[nH]c3cc(C#N)ccc3c1C2=O [Alectinib_(Hydrochloride)] | 0.192
40 | CN(C)CCc1c[nH]c2ccc(Cn3cncn3)cc12 [Rizatriptan_(benzoate)] | 1.11
